The text below walks through data of PubChem BioAssay (EPA / NIEHS).

Several values for one entry are separate records, joined by “and”; a condition that tells them apart may be missing. Equal values may be shown once. Some structures have more than one record in an assay (separate samples or runs), and their calls can disagree. Activity calls are given as the source filed them. Rule for the calls: active = hit-call score of the fitted dose curve at least 0.9, where 1 is the maximum; inactive = score below 0.9.

Holding throughout (settings): mRNA level, 48 h; actives raise or lower the signal
Read-out in assay [1]: Hypoxia-inducible factor 1-alpha (Homo sapiens) (UniProt Q16665)
Description: LTEA_HepaRG_HIF1A: Life Technologies and Expression Analysis (LTEA) Assay for Hypoxia-inducible factor 1 (HIF1A) Trancription factor using HepaRG (AID 2283503). The essentials:
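HepaRG, 48 h exposure, 8-pt half-log series from 100 uM, 0.5% DMSO vehicle, duplicates. Readout: HIF1A transcript by qRT-PCR (Fluidigm array), housekeeping-normalised. Bidirectional curve fit vs DMSO baseline.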

Read-out in assay [2]: 3-Hydroxy-3-Methylglutaryl-CoA Synthase 2 (HMGCS2), HMGCS2 (gene 3158)
Description: LTEA_HepaRG_HMGCS2: Life Technologies and Expression Analysis (LTEA) Assay for 3-Hydroxy-3-Methylglutaryl-CoA Synthase 2 (HMGCS2) using HepaRG (AID 2283504). The essentials: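 qRT-PCR read-out of HMGCS2 transcript, normalised to three housekeeping genes, in HepaRG cells after 48 h chemical exposure. Eight-point curves from 100 uM, half-log dilutions, 0.5% DMSO vehicle; gain or loss fitted relative to DMSO baseline.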

Read-out in a further assay: HGF (gene 3082)
The assay is described as follows: LTEA_HepaRG_HGF: Life Technologies and Expression Analysis (LTEA) Assay for Hepatocyte Growth Facto (HGF) using HepaRG (AID 2283505). A digest of the protocol:
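HepaRG, 48 h dosing, 8-pt half-log series from 100 uM in 0.5% DMSO, duplicates. Readout: TaqMan qRT-PCR of HGF mRNA, housekeeping-normalized; bidirectional curve fit vs DMSO baseline.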

Read-out in assay [3]: Insulin Like Growth Factor 1 (IGF1), IGF1 (gene 3479)
The assay is described as follows: LTEA_HepaRG_IGF1: Life Technologies and Expression Analysis (LTEA) Assay for Insulin Like Growth Factor 1 (IGF1) using HepaRG (AID 2283506). A digest of the protocol:
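Differentiated human HepaRG cells were dosed for 48 h in serum-free induction medium with 0.5% DMSO, eight half-log concentrations up to 100 uM, in duplicate. IGF1 mRNA was quantified by qRT-PCR normalized to ACTB, GAPDH, POLR2A; bidirectional fitting versus DMSO.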

Read-out in assay [4]: Intercellular Adhesion Molecule 1 (ICAM1), ICAM1 (gene 3383)
Description: LTEA_HepaRG_ICAM1: Life Technologies and Expression Analysis (LTEA) Assay for Intercellular Adhesion Molecule 1 (ICAM1) using HepaRG (AID 2283507). A digest of the protocol: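 HepaRG, 48 h exposure, 8-pt half-log series from 100 uM, 0.5% DMSO vehicle, duplicates. Readout: TaqMan qRT-PCR mRNA, housekeeping-normalized (ACTB/GAPDH/POLR2A). Bidirectional curve fit vs DMSO baseline.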

Read-out in assay [5]: Insulin-like growth factor-binding protein 1 (IGFBP1), IGFBP1 (gene 3484)
The assay is described as follows: LTEA_HepaRG_IGFBP1: Life Technologies and Expression Analysis (LTEA) Assay for Insulin-like growth factor-binding protein 1 (IGFBP1) using HepaRG (AID 2283508). The essentials: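 qRT-PCR mRNA read-out (TaqMan, Fluidigm array), normalised to three housekeeping genes; HepaRG cells, 48 h exposure, 8-pt half-log series from 100 uM, 0.5% DMSO vehicle; bidirectional curve fit vs DMSO baseline.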

Read-out in assay [6]: Interleukin 6 (IL6), IL6 (gene 3569)
The assay is described as follows: LTEA_HepaRG_IL6: Life Technologies and Expression Analysis (LTEA) Assay for Interleukin 6 (IL6) using HepaRG (AID 2283509). A digest of the protocol: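 HepaRG, ~100,000 cells/well, 48 h pre-culture; serum-free induction medium; cmpd 8-pt half-log from 100 uM, 0.5% DMSO, duplicate, 48 h. Lysis in RLT, TaqMan qRT-PCR; gain or loss vs DMSO.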

Read-out in assay [7]: Interleukin 6 Receptor (IL6R), IL6R (gene 3570)
The assay is described as follows: LTEA_HepaRG_IL6R: Life Technologies and Expression Analysis (LTEA) Assay for Interleukin 6 Receptor (IL6R) using HepaRG (AID 2283510). The essentials:
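Differentiated human HepaRG cells, plated 48 h then switched to serum-free induction medium, were dosed in duplicate for 48 h at eight half-log concentrations up to 100 uM in 0.5% DMSO. IL6R mRNA quantified by qRT-PCR, normalized to ACTB/GAPDH/POLR2A; bidirectional fit versus DMSO.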

Read-out in assay [8]: Potassium channel subfamily K member 1 (KCNK1), KCNK1 (gene 3775)
The assay is described as follows: LTEA_HepaRG_KCNK1: Life Technologies and Expression Analysis (LTEA) Assay for Potassium channel subfamily K member 1 (KCNK1) using HepaRG (AID 2283511). The essentials:
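Gain or loss of KCNK1 mRNA is the read-out, quantified by qRT-PCR against three housekeeping genes after 48 h chemical treatment of human HepaRG liver cells. Concentrations ran from 100 uM downward in half-log steps, vehicle 0.5% DMSO.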

Read-out in assay [9]: Keratin 19 (KRT19), KRT19 (gene 3880)
Description: LTEA_HepaRG_KRT19: Life Technologies and Expression Analysis (LTEA) Assay for Keratin 19 (KRT19) using HepaRG (AID 2283512). The essentials:
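HepaRG, 48 h chemical exposure, 8-pt half-log CRC from 100 uM, 0.5% DMSO vehicle, duplicates. Readout: TaqMan qRT-PCR of KRT19 mRNA, housekeeping-normalized (ACTB/GAPDH/POLR2A). Bidirectional fit vs DMSO baseline.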

Sequence of Hypoxia-inducible factor 1-alpha (Homo sapiens) (Q16665 whole entry, looked up): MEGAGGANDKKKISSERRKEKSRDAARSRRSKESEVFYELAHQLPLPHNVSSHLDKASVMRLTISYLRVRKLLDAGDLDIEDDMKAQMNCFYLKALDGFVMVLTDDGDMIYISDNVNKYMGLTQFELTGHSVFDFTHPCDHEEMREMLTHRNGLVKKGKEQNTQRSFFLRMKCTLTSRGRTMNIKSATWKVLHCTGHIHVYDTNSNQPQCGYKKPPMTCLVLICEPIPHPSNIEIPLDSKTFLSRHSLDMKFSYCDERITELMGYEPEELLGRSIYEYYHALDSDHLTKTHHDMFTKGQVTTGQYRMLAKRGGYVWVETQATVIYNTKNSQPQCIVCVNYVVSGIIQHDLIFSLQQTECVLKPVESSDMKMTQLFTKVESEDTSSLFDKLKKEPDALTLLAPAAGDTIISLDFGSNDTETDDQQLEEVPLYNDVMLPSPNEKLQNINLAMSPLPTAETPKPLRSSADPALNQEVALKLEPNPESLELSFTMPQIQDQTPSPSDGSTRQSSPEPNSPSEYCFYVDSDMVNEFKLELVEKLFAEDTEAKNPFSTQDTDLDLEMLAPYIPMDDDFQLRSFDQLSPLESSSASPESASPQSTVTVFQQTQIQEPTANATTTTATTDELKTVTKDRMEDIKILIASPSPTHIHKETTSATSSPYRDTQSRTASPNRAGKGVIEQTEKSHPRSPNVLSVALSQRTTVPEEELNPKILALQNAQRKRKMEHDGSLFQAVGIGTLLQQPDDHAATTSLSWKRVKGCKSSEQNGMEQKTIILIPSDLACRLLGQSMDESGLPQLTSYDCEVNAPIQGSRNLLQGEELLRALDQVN

Take `N#CN`: the result (in assay [1]; in assay [2]; with HGF (gene 3082); in assay [3]; in assay [4]; in assay [5]) was inactive. The call in assay [6], in [7], in [8] and in assay [9] was inactive.

As for `COc1nn(CSP(=S)(OC)OC)c(=O)s1`, the call (in assay [1]; in assay [2]; in the assay with HGF (gene 3082); in assay [3]; in assay [4]; in assay [5]) was inactive. For the same compound, the outcome in assay [6], in [7], in [8] and in assay [9] was inactive.

Usually AC50 stands for the concentration giving half of the maximal activity seen. For `CC[C@H](C)[C@H]1O[C@]2(C=C[C@@H]1C)C[C@@H]1C[C@@H](C/C=C(\C)[C@@H](O[C@H]3C[C@H](OC)[C@@H](O[C@H]4C[C@H](OC)[C@@H](O)[C@H](C)O4)[C@H](C)O3)[C@@H](C)/C=C/C=C3\CO[C@@H]4[C@H](O)C(C)=C[C@@H](C(=O)O1)[C@]34O)O2` (tested in a mixture with another compound), the AC50 in [1] is 19 µM (active); in [2], 16.2 µM (active); in [3], 16 µM (active); in assay [4], 13.6 µM (active); in assay [5] it was 11.6 µM (active); in assay [6] it was 18.6 µM (active). In addition, the values for the AC50 in assay [7], in assay [8] and in [9] were 13.9 µM (active), 16.8 µM (active) and 7.94 µM (active), respectively. Further, the call with HGF (gene 3082) was inactive.

Regarding `OCCOc1ccccc1`, the call (in assay [1]; in assay [2]; with HGF (gene 3082); in assay [3]; in assay [4]; in assay [5]) was inactive. Further, the outcome in assay [6], in assay [7], in [8] and in assay [9] was inactive.

In the case of `O=C1c2ccccc2C(=O)N1SC(Cl)(Cl)Cl`, the compound was called inactive (in assay [1]; in assay [2]; in the assay with HGF (gene 3082); in assay [3]; in assay [4]; in assay [5]). Moreover, the outcome in assay [6], in [7], in [8] and in assay [9] was inactive.

In the case of `CNC(=O)/C=C(\C)OP(=O)(OC)OC`, the call (in assay [1]; in assay [2]; with HGF (gene 3082); in [3]; in assay [4]; in assay [5]) was inactive. The outcome in [6], in assay [7], in [8] and in assay [9] was inactive.

For the compound `CCOCN(C(=O)CCl)c1c(C)cccc1CC`, the compound was classed as inactive (in assay [1]; in the assay with HGF (gene 3082); in assay [4]; in [6]; in assay [8]; in [9]). Moreover, the AC50 in [2] was 81.2 µM (active); in [3], 76.4 µM (active); in [5], 63 µM (active); in assay [7], 50 µM (active).

For the compound `O=S(=O)(O)C(F)(F)C(F)(F)C(F)(F)C(F)(F)C(F)(F)C(F)(F)C(F)(F)C(F)(F)F`, the call (in assay [1]; in assay [2]; with HGF (gene 3082); in [4]; in assay [5]; in assay [6]) was inactive. The call in assay [7], in assay [8] and in assay [9] was inactive. The AC50 in [2] was 83.8 µM (active) and 92.2 µM (active) and 81.5 µM (active); in assay [5], 77.6 µM (active) and 50 µM (active); in [7], 82.9 µM (active) and 90 µM (active); in [9], 33.1 µM (active) and 32.8 µM (active) and 62.9 µM (active).

`CC1(C)C(C=C(Cl)Cl)C1C(=O)OC(C#N)c1ccc(F)c(Oc2ccccc2)c1` (stereo not drawn): the call (in assay [1]; in assay [2]; with HGF (gene 3082); in assay [3]; in [4]; in [5]) was inactive. Also, the compound was classed as inactive in [6], in assay [7], in assay [8] and in assay [9].

Regarding `O=[N+]([O-])c1c(Cl)c(Cl)c(Cl)c(Cl)c1Cl`, the compound was called inactive (in assay [1]; in assay [2]; with HGF (gene 3082); in assay [4]; in [5]; in assay [7]). Besides, the result in assay [8] was inactive. The AC50 in assay [3] was 50 µM (active); in assay [6], 9.92 µM (active); in assay [9], 38.6 µM (active).

In the case of `CC(C)OC(=O)Nc1cccc(Cl)c1`, the outcome (in [1]; in [2]; with HGF (gene 3082); in assay [3]; in assay [4]; in assay [5]) was inactive. The compound was classed as inactive in assay [6], in [7], in assay [8] and in assay [9].

With `CC(C)(C)C(O)/C(=C\c1ccc(Cl)cc1Cl)n1cncn1` (stereo not drawn), the AC50 in assay [1] was 82.3 µM (active); in [2] it was 30.7 µM (active); in [3], 91.2 µM (active); in [4], 50 µM (active); in assay [5], 56.9 µM (active); in assay [6], 94.6 µM (active). Also, the AC50 in [7] is 50 µM (active); in assay [8] it was 71.6 µM (active). The compound was called inactive (in the assay with HGF (gene 3082); in assay [9]).
